# SW480 rereplic = A quantitative high throughput screen for small molecules that induce DNA re-replication in SW480 colon adenocarcinoma cells | SW480 DNA re-replication, Hoechst DNA content imaging, 48 h | Potency, µM (highest dose often 46.1 µM), for the others: at the top dose re-replication activation, most hits filed as activators | actives 1.8% (n = 340,000); also: % of control where 0% means no effect; nearly all actives have a fitted effect of over 55% in size
#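 Readout is total intensity of Hoechst-stained nuclei, excited at 405 nm and collected at 500-530 nm. Compound treatment lasted 48 hr at 37 C in 5% CO2 before staining.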
# ELG1 repair inh = qHTS screen for small molecules that inhibit ELG1-dependent DNA repair in human embryonic kidney (HEK293T) cells expressing luciferase-tagged ELG1; HEK293T ELG1-luciferase reporter, luminescence, 16 h; DNA damage induced by 5-fluorouridine; Potency, µM (titrated, usually from 46.1 µM), inactives show at the highest dose activity change, negative = inhibition, actives largely listed as inhibitors; actives 2.3% (n = 330,000); AID 504467, 2011; also: % is scaled to controls: 0 for no effect and ±100 for the full control effect; nearly all actives have a fitted effect of over 55% in size
#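 Reporter activity after DNA damage by 5-fluorouridine is monitored. Compound-treated cells incubate 16 hr at 37 °C, then ONE-Glo is added for 30 min before luminescence reading.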
# MCF10A rereplic = A quantitative high throughput screen for small molecules that induce DNA re-replication in MCF 10a normal breast cells. actives 2.9% (n = 350,000). MCF 10A DNA re-replication, Hoechst nuclear intensity, 48 h. Potency, µM (top dose mostly 46.1 µM), without a hit: top-dose activity, positive = re-replication, actives largely listed as activators. AID 624296, 2012; also: % of control where 0% means no effect; nearly all actives have a fitted effect of over 50% in size
# KB-V1 cytotox = qHTS assay for MDR1-selective chemotherapeutics: Primary screen using the drug-selected MDR subline cells KB-V1. AID 1347076, 2019. Potency, µM (top dose mostly 46.1 µM), actives largely listed as cytotoxic. KB-V1 MDR cells viability, CellTiter-Glo, 72 h. actives 3.4% (n = 400,000); also: % is scaled to controls: 0 for no effect and ±100 for the full control effect; nearly all actives have a fitted effect of over 60% in size
#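 Luminescent ATP read-out (CellTiter-Glo, 10 min) measures survival of drug-selected KB-V1 MDR cells after 72 h, 37 degrees C compound exposure. Medium: phenol-red-free DMEM, 10% FBS. Values from fitted concentration-response curves.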
# KB-3-1 cytotox = qHTS assay for MDR1-selective chemotherapeutics: Primary screen using the parental adenocarcinoma cell KB-3-1. KB-3-1 viability, CellTiter-Glo ATP luminescence, 72 h. Potency, µM (doses to about 46.1 µM), hits mostly cytotoxic. actives 1.4% (n = 400,000); also: % is scaled to controls: 0 for no effect and ±100 for the full control effect; nearly all actives have a fitted effect of over 60% in size
#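 Cells are dispensed, compounds pinned in, plates held at 37 °C for 72 h, then CellTiter-Glo is added and luminescence read after 10 minutes. Cell line: parental KB-3-1 in phenol-red-free DMEM, 10% FBS.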
# Active calls of the source: *; i = inactive; ? = inconclusive; nt = no result shown; ! = repeats disagree. Only some compounds are listed: those with a hit (about 8.1% of all), similar ones and a draw of the others. Calls follow the shape of the dose curve; as a rule, active = well fitted curve in the direction sought with a large enough effect; inconclusive = small, poorly fitted or top-dose-only effect, or another doubt; inactive = no such curve, though single readings can be large; an effect the other way counts as inactive or inconclusive. Potency is read from the fitted curve at half-maximal effect.
SMILES,SW480 rereplic,ELG1 repair inh,MCF10A rereplic,KB-V1 cytotox,KB-3-1 cytotox
CCN(CC)S(=O)(=O)c1cc(C(=O)Nc2cc(Cl)ccc2N2CCN(C)CC2)ccc1Cl,-3.7%,18.4µM*,-1.2%,i,i
CCCCCn1c(=N)c(S(=O)(=O)c2ccc(Cl)cc2)cc2c(=O)n3cccc(C)c3nc21,11.4%,21.9%,?,8.2µM*,?
Cc1cc(Br)ccc1NC(=O)CN(C)C(=O)CSC(=S)N1CCCC1,-4.5%,?,-2.1%,13µM*,i
CCOC(=O)c1c(NC(=O)C(C)OC(=O)c2ccc(NC(=O)CC#N)cc2)sc2c1CCCC2 (stereo not given),10.5%,?,?,i,i
O=S1(=O)CC(N2CC=CC2)CN1Cc1cn(Cc2ccccc2)nn1 (stereo not given),nt,nt,nt,i,i
CC1CC(NC(=O)c2c(O)nc3sccn3c2=O)CC(C)(C)C1 (stereo not given),?,11.8%,-2.9%,18.4µM*,i
CC(C)Nc1nnc(Sc2ccc(Cl)cc2[N+](=O)[O-])s1,nt,?,18.4%,i,i
O=[N+]([O-])c1ccc(Nc2nc(N3CCOCC3)nc(N3CCOCC3)n2)cc1,-20.0%,nt,2.2%,i,i
O=C(c1ccccc1-c1ccccc1)N1CCN(c2ccccn2)CC1,7.31µM*,-9.1%,7.31µM*,2.59µM*,2.59µM*
Cn1c2ccccc2c2cc([N+](=O)[O-])ccc21,-6.5%,0.0%,3.0%,?,i
COc1ccc(NC(=O)O[C@@H](C)[C@@H]2CN3CCc4c([nH]c5ccc(-c6ccc(OC)cc6)cc45)[C@@H]3C[C@@H]2N(C)C(=O)Nc2ccc(OC)cc2)cc1,nt,nt,nt,i,i
O=C1CCCN1CCCNc1ccc2nnc(CCC(=O)N3CCN(c4ccccc4)CC3)n2n1,-3.0%,15.0%,-6.6%,?,i
COC(=O)[C@@]12C[C@@H](CC(=O)NCCCCc3ccccc3)C(=O)N(Cc3cccc4ccccc34)C1=CCC(C)(C)C2,nt,nt,nt,18.4µM*,?
CCOC(=O)N1CCN(CC(=O)Nc2nc3ccccc3s2)CC1,1.4%,-23.4%,7.9%,11.6µM*,i
COc1cccc(NC2=C(Cl)C(=O)OC2OC(=O)c2ccco2)c1 (stereo not given),?,15.7%,14.1µM*,i,i
COc1ccc(/C=N/NC(=O)c2cc3c(ccc4ccccc43)o2)c(OC)c1,?,?,?,i,?
CCOC(=O)c1c(C(=O)OCC)c(C)n(CCc2ccc(OC)c(OC)c2)c1C,9.2µM*,14.6µM*,4.0%,i,i
COc1ccc(NC(=O)c2cccc(Oc3ccc([N+](=O)[O-])cc3Cl)c2)cc1,?,-21.0%,6.51µM*,?,?
COc1ccccc1NC(=O)c1ccc(COc2ccccc2Br)o1,1.4%,-1.6%,?,i,i
CCCc1cc(C(=O)N2CCCC(C(=O)c3cc(C)c(OC)c(C)c3)C2)n(C)n1 (stereo not given),1.7%,8.2µM*,?,?,i
COc1ccc(/C=C2\SC(=O)N(CC(=O)Nc3cccnc3)C2=O)cc1OC,?,?,12.1%,i,i
O=C(NCCc1ccccc1)c1ccc2c(c1)N(Cc1ccc(Cl)cc1)C(=O)CS2,nt,nt,nt,i,23.1µM*
O=C1C(=O)c2c(ccc3ccccc23)-c2ccccc21,9.2µM*,nt,1.84µM*,4.11µM*,4.11µM*
Cc1ccccc1NC(=O)Cn1nnc(C(=O)NCc2ccco2)c1N,14.6µM*,-24.1%,?,?,18.4µM*!
CCOc1cc(S(=O)(=O)NCc2ccc3c(c2)OCO3)c(C)cc1C,-9.6%,-12.1%,-6.2%,i,i
SMILES,SW480 rereplic,ELG1 repair inh,MCF10A rereplic,KB-V1 cytotox,KB-3-1 cytotox
COc1cc(/C=C(/NC(=O)c2ccccc2)C(=O)N2CCOCC2)c([N+](=O)[O-])cc1OC,-4.7%,18.9%,-4.6%,i,i
C=CCC[C@H](Cc1ccc(F)cc1)C(=O)OC[C@H](Cc1c[nH]c2ccccc12)NC(=O)[C@@H](CC=C)CC(=O)N(CCO)Cc1ccccc1,?,23.1µM*,?,20.6µM*,i
CCN(CC)S(=O)(=O)c1cccc(NC(=O)CSc2nc3ccccc3[nH]2)c1,13.9%,23.1µM*,12.0%,?,i
COC(=O)C1=C(C)NC(=O)CC1c1ccccc1F (stereo not given),?,-5.3%,5.8µM*,i,i
COc1cccc(CN(C)Cc2cc(=O)oc3cc(O)c(Cl)cc23)c1,?,-20.4%,20.6µM*,i,?
Cc1nc(SCCc2nc3ccccc3[nH]2)c2oc3ccccc3c2n1,-4.0%,15.0%,-0.7%,i,i
CCOc1ccc(Nc2nc(Cc3nnc(SCC(=O)c4ccc(C)c(C)c4)o3)cs2)cc1,?,23.1µM*,12.6%,13µM*,i
COc1ccccc1NC(=O)Nc1cccc(C)n1,-0.2%,-2.5%,5.8%,?,20.6µM*
CCN1c2ccccc2-c2nc(SCC(=O)Nc3cccc(C(F)(F)F)c3)ncc2S1(=O)=O,nt,nt,nt,i,i
COc1ccc(-c2nc(CCl)cs2)cc1,-4.7%,?,?,i,i
CCC12CN3CC(C)(CN(C1)C3c1ccc(O)cc1O)C2=O (stereo not given),nt,nt,nt,i,i
O=C(NCc1ccccc1Cl)c1ccc(Cn2c(SCc3ccccc3)nc3cccnc32)cc1,nt,nt,nt,i,i
COc1ccc(-c2csc3ncnc(N4CCN(S(=O)(=O)c5cccs5)CC4)c23)cc1,?,?,25.1%,?,?
COc1cc2c(cc1OC)C(COc1ccc(C(C)C)cc1)NCC2 (stereo not given),-7.5%,-22.6%,-4.3%,i,i
COc1ccc(N2CCN(CC(=O)Nc3sccc3C#N)CC2)cc1,9.2%,?,?,16.4µM*,i
NC(=O)c1c(NC(=O)C2CCCO2)sc2c1CCCC2 (stereo not given),-5.0%,?,0.6%,14.6µM*!,i

# Bioassay records as filed in PubChem.
